Screening data: PubChem, National Center for Advancing Translational Sciences (NCATS)
PNC assembly inh – blocks assembly of the perinucleolar compartment; PC3M PTB-GFP, PNC prevalence imaging, 16 h; active compounds read low; activity change (PNC), negative = inhibition, % at 10 µM; actives 3.1% (n = 140,000); AID 2417;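 active means readout at or below -70, meaning at least 70% loss of cells showing the perinucleolar compartment, a nuclear body marking cancer cells; inconclusive means readout between -30 and a set limit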;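 further: plate controls were DMSO wells for no effect and camptothecin positive control wells for full effect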
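PC3M cells stably expressing PTB-GFP, 750–1000 cells/well, treated 16 h at 37 °C with compound (23 nl of library stock), in duplicate. After paraformaldehyde fixation and Hoechst stain, imaged at 20x; PNC prevalence scored by image analysis.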
HPGD inh – blocks human HPGD enzyme activity; purified HPGD, NADH fluorescence kinetic, PGE2 substrate; Potency, µM, for inactives: at the top dose activity change, negative = inhibition, most hits filed as inhibitors; actives 4.3% (n = 150,000); further: potency means the concentration at half of the fitted maximal effect
Target sequence (P15428 whole entry, looked up): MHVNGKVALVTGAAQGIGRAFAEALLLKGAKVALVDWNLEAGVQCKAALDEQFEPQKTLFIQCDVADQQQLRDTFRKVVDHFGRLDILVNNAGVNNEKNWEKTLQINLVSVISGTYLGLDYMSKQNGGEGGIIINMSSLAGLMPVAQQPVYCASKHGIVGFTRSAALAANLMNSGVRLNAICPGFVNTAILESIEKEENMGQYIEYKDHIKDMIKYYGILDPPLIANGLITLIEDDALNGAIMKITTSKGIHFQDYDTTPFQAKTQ
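20 nM HPGD preincubated 15 min at room temperature with compound in 50 mM Tris-HCl pH 8, 0.01% Tween 20. Started with 1 mM NAD+ and 30 uM prostaglandin E2; NADH fluorescence (360/450 nm) read 5 times over 30-s intervals, last minus first.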
ALDH1A1 block – ALDH1A1 (human) enzyme inhibition; P00352; Purified ALDH1A1, NADH fluorescence, propionaldehyde substrate; Potency, µM (titrated, usually from 75.3 µM), for the others: at the top dose activity, negative = inhibition, usual class: inhibitors; actives 7.3% (n = 220,000); AID 1030;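 further: potency means the concentration at half of the fitted maximal effect; plate controls were no enzyme wells and a reference inhibitor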
The depositor's hits bear a star; [ ] = another dose, or the depositor's remark. Sampled rows, rich in hits. Any-hit rate of the full collection: about 11%. Unless noted, the call rests on the fitted dose curve; in most records, active means well fitted inhibition curve with a large enough effect (not every such curve was filed as active); inconclusive means small, poorly fitted or top-dose-only effect, or another doubt; inactive means no such curve, though single readings can be large or run the other way. Unless noted, on the % scale 0 is the no-effect control and ±100 the full control effect.

What do the screens show for `O=C(/C=C/c1ccccc1[N+](=O)[O-])NC1CCCC1`?
ALDH1A1 block: 14.1µM*

What do the screens show for `COc1ccc(OC)c(N2Cc3cc(C)c(C)cc3C2)c1`?
PNC assembly inh: 21.5; HPGD inh: -17.3%; ALDH1A1 block: inconclusive

What do the screens show for `CC(=O)OC/C=C(\C)CCC=C(C)C`?
HPGD inh: -3.9%; ALDH1A1 block: inconclusive

What do the screens show for `CCN1C(=O)c2cccc3c(S(=O)(=O)Nc4ccccc4OC)ccc1c23`?
PNC assembly inh: 68.1; HPGD inh: -9.1%; ALDH1A1 block: 4.47µM*

What do the screens show for `CCN(CC)C(C)C(=O)NCC1(c2ccccc2)CCOCC1` (stereo unspecified)?
PNC assembly inh: 14.3; HPGD inh: -2.4%; ALDH1A1 block: 0.5%

What do the screens show for `CC(=O)Nc1cc(S(=O)(=O)Nc2ccccc2C)c(C)cc1C`?
PNC assembly inh: 22.9; HPGD inh: -10.9%; ALDH1A1 block: 2.2%

Results for O=C(O)CC(NC(=O)Cc1ccccc1)c1cc([N+](=O)[O-])ccc1Cl (stereo unspecified) ?
ALDH1A1 block: -3.7%

Results for COc1ccc(CCNC(=O)c2cc(-c3ccc(C)c(C)c3O)n[nH]2)cc1OC ?
PNC assembly inh: inconclusive; HPGD inh: -28.0%; ALDH1A1 block: inconclusive

Results for COC(=O)c1cn(NC(=O)Cn2nc([N+](=O)[O-])c(Br)c2C)c(=O)c2ccccc12 ?
ALDH1A1 block: 14.4%

How did CC(=O)NC(NC(=S)Nc1ccc(N=Nc2ccccc2)cc1)C(Cl)(Cl)Cl (stereo unspecified) do in these assays?
PNC assembly inh: -14.5; HPGD inh: -28.6%; ALDH1A1 block: 12.6µM*

Results for CC(C)CCNC(=O)C(c1cccnc1)N(CCc1ccccc1)C(=O)Cn1nnc2ccccc21 (stereo unspecified) ?
PNC assembly inh: -22.0; HPGD inh: -4.2%; ALDH1A1 block: 5.5%

How did CC1=C(C)C(=O)C(CCCCC#CCCCC#CCO)=C(C)C1=O do in these assays?
PNC assembly inh: 21.7; HPGD inh: inconclusive; ALDH1A1 block: 14.1µM*

What do the screens show for `CN(C(=O)c1cnc(N2CCN(c3ncccn3)CC2)c2ccccc12)c1ccc(Cl)cc1`?
PNC assembly inh: 3.9; HPGD inh: 22.4µM*; ALDH1A1 block: 8.8%

Results for COc1ccc(Cc2nnc(NS(C)(=O)=O)s2)cc1 ?
PNC assembly inh: -27.1; HPGD inh: -14.9%; ALDH1A1 block: -0.1%

What do the screens show for `Cc1ccc(/C=N/c2sc(Cc3ccccc3)c(C)c2C(N)=O)o1`?
PNC assembly inh: -9.8; HPGD inh: -4.6%; ALDH1A1 block: inconclusive

Results for CC(=O)SC(C)CC(=O)NCc1ccccc1 (stereo unspecified) ?
PNC assembly inh: -24.6; HPGD inh: 28.2µM*; ALDH1A1 block: 0.9%

Results for Cc1ccc(OCCSCc2nc3ccccc3[nH]2)cc1 ?
PNC assembly inh: -18.2; HPGD inh: -9.0%; ALDH1A1 block: -4.8%

Results for CCN(c1ccc(NC(=O)COC(=O)CCC(=O)c2ccc(F)cc2)cc1)C(C)C ?
PNC assembly inh: -29.9; HPGD inh: -17.8%; ALDH1A1 block: inconclusive

How did CCOC(=O)NC(NC(=S)Nc1ccccc1OC)C(Cl)(Cl)Cl (stereo unspecified) do in these assays?
PNC assembly inh: -19.2; HPGD inh: -0.3%; ALDH1A1 block: -4.7%

What do the screens show for `O=C(c1cccs1)N1CCOCC1`?
PNC assembly inh: 19.0; HPGD inh: -15.0%; ALDH1A1 block: -3.2%

How did O=C(NC(=S)N(CCCCO)C1CCCCC1)c1sc2ccccc2c1Cl do in these assays?
PNC assembly inh: 83.1; HPGD inh: -7.8%; ALDH1A1 block: inconclusive

What do the screens show for `Cc1ccc(S(=O)(=O)Nc2ccc(-c3nnc(SCC#N)n3C)cc2)cc1`?
PNC assembly inh: -8.9; HPGD inh: -19.5%; ALDH1A1 block: -0.2%

How did Cc1c(N=C2C=C(Br)C(=O)C(Br)=C2)c(=O)n(-c2ccccc2)n1C do in these assays?
ALDH1A1 block: 10µM*

What do the screens show for `O=C(c1ccccc1)c1cn[nH]c1-c1ccccc1O`?
PNC assembly inh: -8.8; HPGD inh: -5.8%; ALDH1A1 block: -0.3%

How did COc1ccc(-c2c(C#N)c(N)nc3sc(C(=O)c4ccccc4)c(N)c23)cc1 do in these assays?
PNC assembly inh: -17.4; HPGD inh: inconclusive; ALDH1A1 block: 3.98µM*

Results for CCCCC/C=C\C/C=C\C/C=C\C/C=C\CCCCCC(=O)NC(C)C(=O)O (stereo unspecified) ?
HPGD inh: -6.2%; ALDH1A1 block: 2.8%

What do the screens show for `COc1ccc(/C=N/Nc2nc(NCc3ccco3)nc(Nc3ccc(OC)cc3)n2)cc1`?
PNC assembly inh: 13.9; HPGD inh: -27.4%; ALDH1A1 block: 11.2µM*

What do the screens show for `CCc1cc2c(nc1CC)CCN(CC/C(C)=N/OC[C@@H](O)[C@@H]1O[C@@H]3OC(C)(C)O[C@@H]3[C@H]1O)C2`?
ALDH1A1 block: -3.4%[13.5 µM]

How did Cn1cccc1CC(=O)NNC(=S)Nc1ccc(Cl)cc1Cl do in these assays?
PNC assembly inh: 49.4; HPGD inh: 11.2µM*; ALDH1A1 block: 10µM*

Results for Cc1ccc(/C=N/N2CCN(Cc3cccc4ccccc34)CC2)o1 ?
PNC assembly inh: -7.2; HPGD inh: -16.4%; ALDH1A1 block: inconclusive

What do the screens show for `Cc1ccccc1OC1C(=O)N(Cc2ccc3c(c2)OCO3)C1c1sccc1C` (stereo unspecified)?
PNC assembly inh: -1.8; HPGD inh: -18.6%; ALDH1A1 block: -2.3%

What do the screens show for `CC(=O)C1C(c2ccc(OC(F)F)cc2)NC(=O)NC1(O)C(F)(F)F` (stereo unspecified)?
PNC assembly inh: 26.7; HPGD inh: -0.8%; ALDH1A1 block: 3.2%

Results for CCCOC(=O)Nc1sc2c(c1C(N)=O)CCCC2 ?
ALDH1A1 block: 1.6%

How did COc1ccc(-c2c(C(C)=O)c(C)nc3sc4c(c23)NC(c2ccccc2)NC4=O)cc1 (stereo unspecified) do in these assays?
PNC assembly inh: 26.0; HPGD inh: inconclusive; ALDH1A1 block: inconclusive

How did COc1ccc(-c2cc(C(F)F)n3ncc(C(=O)Nc4cccc(S(=O)(=O)N5CCOCC5)c4)c3n2)cc1 do in these assays?
ALDH1A1 block: 5.9%

What do the screens show for `Cc1ccc(-c2n[nH]c(=O)c3ccccc23)cc1S(=O)(=O)NCCO`?
PNC assembly inh: inconclusive; HPGD inh: 14.1µM*; ALDH1A1 block: 6.9%

Results for CCn1c(O)c(N=NC2=NC(=O)CS2)c2ccccc21 ?
PNC assembly inh: -6.7; HPGD inh: -20.5%; ALDH1A1 block: 11.2µM*

What do the screens show for `Cc1cc2nc(N)sc2cc1[N+](=O)[O-]`?
PNC assembly inh: -16.3; HPGD inh: -7.4%; ALDH1A1 block: -9.3%

What do the screens show for `O=C(CSc1nnc(-c2ccco2)o1)NC1CCCCC1`?
PNC assembly inh: -24.9; HPGD inh: -20.9%; ALDH1A1 block: 12.3%

What do the screens show for `O=C(CCCc1nc2ccccc2s1)NCc1ccccc1`?
PNC assembly inh: -9.0; HPGD inh: 14.1µM*; ALDH1A1 block: 10.2%

Results for CC(=O)N1c2ccccc2NC2=C(C(=O)CC(C)(C)C2)C1c1cccn1C (stereo unspecified) ?
ALDH1A1 block: -0.4%

What do the screens show for `CCOc1ccc(C(=O)N/N=C/c2cc(Cl)ccc2[N+](=O)[O-])cc1`?
PNC assembly inh: 6.8; HPGD inh: 22.4µM*; ALDH1A1 block: -10.3%

How did Cc1cnc(NC(=O)C2(c3ccccc3)CC2)s1 do in these assays?
ALDH1A1 block: -5.5%

Results for CCn1ncc(Br)c1C(=O)Nc1ccc(C(=O)OC(C)C)cc1 ?
PNC assembly inh: inconclusive; HPGD inh: -12.7%; ALDH1A1 block: inconclusive

What do the screens show for `COc1ccc(NC(=O)c2ccco2)cc1NC(=O)c1cccnc1`?
PNC assembly inh: inconclusive; HPGD inh: -10.9%; ALDH1A1 block: 6.5%
